The values below come from PubChem BioAssay (NCATS).

The structures appear in SMILES notation. Records with an inconclusive call do not appear. Entries that show only a call come without a potency. Activity calls are given as the source filed them. Calls follow the shape of the dose curve; as a rule, active = well fitted cell-killing curve with a large enough effect; inconclusive = small, poorly fitted or top-dose-only effect, or effect the other way; inactive = no such curve, though single readings can be large or run the other way.
Potency is read from the fitted curve at half-maximal effect.

The nature of the experiment: Quantitative High-Throughput drug screen in 47 multiple myeloma cell lines against the NCATS MIPE library collection: LP1_DSMZ cell viability assay (AID 1918982). Also: nearly all actives have a fitted effect of over 35% in size. The settings on record: LP1 myeloma viability, CellTiter-Glo ATP luminescence, 48 h; series mostly up to 45.8 µM. The source says: PI: Beverly A. Mock Ph.D.
Laboratory of Cancer Biology and Genetics,
Center for Cancer Research, National Cancer Institute,
National Institute of Health, Bethesda, Maryland
Drug resistance and disease progression are common in multiple myeloma (MM) patients, underscoring the need for new therapeutic combinations. […] We hypothesized that effective combinations would reduce MYC expression and enhance p16 activity. […] These preclinical data identify potentially useful drug combinations for evaluation in drug-resistant MM and reveal potential mechanisms of combined drug sensitivity.
Described herein is the primary MIPE qHTS used to cherrypick compounds. Validated compounds were then further tested for potential synergistic activiy.
[1] Peat TJ, Gaikwad SM, Dubois W, Gyabaah-Kessie N, Zhang S, Gorjifard S, Phyo Z, Andres M, Hughitt VK, Simpson RM, Miller MA, Girvin AT, Taylor A, Williams D, D'Antonio N, Zhang Y, Rajagopalan A, Flietner E, Wilson K, Zhang X, Shinn P, Klumpp-Thomas C, McKnight C, Itkin Z, Chen L, Kazandijian D, Zhang J, Michalowski AM, Simmons JK, Keats J, Thomas CJ, Mock BA. Drug combinations identified by high-throughput screening promote cell cycle transition and upregulate Smad pathways in myeloma. Cancer Lett. 2023 Aug 1;568:216284. doi: 10.1016/j.canlet.2023.216284. Epub 2023 Jun 24. PMID: 37356470; PMCID: PMC10408729.
SEQUENCE No. (e.g., 1, 2, 3, etc.); […] (e.g., Cells, Incubation, Reagent, etc.); VALUE and DESCRIPTION.
1; Cells; 5 uL; white, solid bottom 1536-well Greiner assay plate.
2; Compounds; 23 nL; Kalypsis pin tool (Wako USA) equipped with a 1536-well pin head to transfer to the assay plates.
3; Incubation; 48 hours; 37C incubation.
4; Reagent;5uL; CellTiter Glo (Promega).
5; Detector; 425V; Luminescence; Viewlux PerkinElmer.
NOTES (numbers refer to Sequence numbers above)
1. The cell-based screening methods employed in this study were like those previously published. Briefly, the corresponding myeloma cell lines were screened in 1,536-well plates with 500 cells, 5-uL per well for inhibition of cell viability (assessed by measuring ATP levels with CellTiterGlo).
2. NCATS MIPE 4.0 library of approved and investigational drugs were added using the Kalypsis pin tool. Wells treated with DMSO only for 100% viability and media only for 0% viability were used as controls.
3. The assay plates were covered and incubated for 48 hours in a 37C, 5% CO2 incubator with controlled humidity.
4. After 48 hours, CellTilter-GloTM luminescent substrate mix (Promega) reagent was added to the assay plate and plates we incubated for 5 min at room temperature.
5. Signal was measured as median relative luminescence units on a ViewLux (PerkinElmer) multiplate reader.
[1] Heske CM, Davis MI, Baumgart JT, Wilson K, Gormally MV, Chen L, Zhang X, Ceribelli M, Duveau DY, Guha R, Ferrer M, Arnaldez FI, Ji J, Tran HL, Zhang Y, Mendoza A, Helman LJ, Thomas CJ. Matrix Screen Identifies Synergistic Combination of PARP Inhibitors and Nicotinamide Phosphoribosyltransferase (NAMPT) Inhibitors in Ewing Sarcoma. Clin Cancer Res. 2017 Dec 1;23(23):7301-7311. doi: 10.1158/1078-0432.CCR-17-1121. Epub 2017 Sep 12. PMID: 28899971; PMCID: PMC6636827.
(In general: In ATP-based viability assays light output follows the ATP content of the culture.)
`Cc1ccccc1C(C(=O)NC1CCCCC1)N(C(=O)Cn1ccnc1C)c1cccc(F)c1` (stereo not given): the Potency is 13.2 µM (active).

Turning to `Cc1ccc(Nc2cc(-c3cccc(N4C(=O)c5ccccc5C4=O)c3)ncn2)cc1NS(C)(=O)=O`, the Potency is 26.4 µM (active).

For `N#Cc1ccc(NC(=O)Nc2ccccc2Br)c2n[nH]nc12`, the Potency result was “inactive”.

Turning to `O=C1C[C@@H](c2ccc(O)cc2)Oc2cc(O)cc(O)c21`, the Potency result is “inactive”.

As for `CN1C[C@H]2c3ccccc3Oc3ccc(Cl)cc3[C@@H]2C1`, the Potency result is “inactive”.

On to `CC(C)(C)COc1ccc(-n2cc(C(=O)O)cn2)cc1C#N`, for which the Potency entry is “inactive”.

In the case of `CCn1c(C(=O)N(C2CC2)C2CC2)cc2c3c(ncn3C)c(Nc3cc(C)n(C)n3)nc21`, the Potency entry is “inactive”.

`CC1(C)Cc2c(sc(NC(=S)NC(=O)c3ccccc3)c2C(=O)O)CO1`: the Potency entry was “inactive”.

Consider `CN(C)Cc1ccc(-c2nc3cccc4c3n2CCNC4=O)cc1`, for which the Potency is 23.5 µM (active).

Regarding `CC(C)C(C)C=CC(C)C1CCC2C3=CC=C4CC(O)CCC4(C)C3CCC21C` (stereo not given), the Potency result is “inactive”.

Consider `CC(C)n1cnc2c(NCCCCCCNC(=O)OC(C)(C)C)nc(NCCO)nc21`, for which the Potency was 18.7 µM (active).

With `O=C1C(Cl)=C(NCCN2CCOCC2)C(=O)c2ncccc21`, the Potency is 8.33 µM (active).

Consider `CC(C)=CC[C@@H](O)C1=CC(=O)c2c(O)ccc(O)c2C1=O`, for which the Potency was 3.32 µM (active).

Turning to `CC[C@]1(O)C[C@@H]2CN(CCc3c([nH]c4ccccc34)[C@@](C(=O)OC)(c3cc4c(cc3OC)N(C=O)[C@@H]3C45CCN4CC=C[C@](CC)([C@H]45)[C@@H](OC(C)=O)[C@]3(O)C(=O)OC)C2)C1` (stereo not given in full), the Potency was 20.9 µM (active).

Turning to `C[C@]12CC[C@@H]3c4ccc(O)cc4C[C@@H](CCCCCCCCCS(=O)CCCC(F)(F)C(F)(F)F)[C@H]3[C@H]1CC[C@H]2O` (stereo not given in full), the Potency was 11.8 µM (active).

As for `COc1cc2ncnc(Nc3ccc(F)c(Cl)c3)c2cc1OCCCN1CCOCC1`, the Potency is 48.1 µM (active).

Consider `COC[C@@H](c1ccc(C(F)(F)F)cc1)N1CCN(C2(C)CCN(C(=O)c3c(C)ncnc3C)CC2)C[C@H]1C`, for which the Potency entry was “inactive”.

As to `CCC(CC)[C@H](NC(C)=O)[C@@H]1[C@H](O)[C@@H](C(=O)O)C[C@@H]1N=C(N)N`, the Potency result is “inactive”.

Consider `CC[C@@]1(O)C[C@H](O[C@H]2C[C@H](N(C)C)[C@H](O[C@H]3C[C@H](O)[C@H](O[C@H]4CCC(=O)[C@H](C)O4)[C@H](C)O3)[C@H](C)O2)c2c(cc3c(c2O)C(=O)c2c(O)cccc2C3=O)[C@@H]1C(=O)OC`, for which the Potency is 1.05 µM (active).

Regarding `C=C1C(=O)OC(CCCCCCCC)C1C(=O)O` (stereo not given), the Potency result was “inactive”.

As for `COc1ccc2cccc(CCNC(C)=O)c2c1`, the Potency result is “inactive”.

As for `Cc1cc(OCCCc2c(C(=O)O)n(Cc3cccnc3)c3c(-c4c(COc5ccc(N6CCN([S+](C)(=O)[O-])CC6)cc5)nn(C)c4C)cccc23)cc(C)c1Cl`, the Potency is 14.8 µM (active).

Turning to `CO[C@H]1C(=O)[C@]2(C)[C@@H](OC)C[C@H]3OC[C@@]3(OC(C)=O)[C@H]2[C@H](OC(=O)c2ccccc2)[C@]2(O)C[C@H](OC(=O)[C@H](O)[C@@H](NC(=O)OC(C)(C)C)c3ccccc3)C(C)=C1C2(C)C`, the Potency entry was “inactive”.

As to `CCOC(CN1C(=O)[C@](CC(=O)Nc2ccc(C)cc2)(NC(=O)Nc2ccc(C)cc2)c2ccccc21)OCC`, the Potency result was “inactive”.

As to `CON=C(C(=O)N[C@@H]1C(=O)N2C(C(=O)OCOC(=O)C(C)(C)C)=C(C=Cc3scnc3C)CS[C@H]12)c1csc(N)n1`, the Potency entry is “inactive”.

Take `CC(C)OC(=O)CCCC=CC[C@@H]1[C@H](C=C[C@@H](O)COc2cccc(C(F)(F)F)c2)[C@H](O)C[C@@H]1O`: the Potency is 14.8 µM (active).

For `CC(=O)OC1C(C)OC(Oc2c(-c3ccc(O)cc3)oc3cc(O)cc(O)c3c2=O)C(O)C1OC(C)=O` (stereo not given), the Potency entry was “inactive”.

Regarding `Clc1ccc(C(c2ccc(Cl)cc2)n2cc[n+](CC(OCc3ccc(Cl)cc3Cl)c3ccc(Cl)cc3Cl)c2)cc1` (stereo not given), the Potency is 18.7 µM (active).

Regarding `CCc1ccc(OCc2ccccc2C(=O)Nc2ccc3nc(C)cc(N)c3c2)cc1`, the Potency is 8.33 µM (active).

Consider `COc1cc2nc(-c3ccc(N4CCN(C)CC4)cc3)nc(NCCN3CCOCC3)c2cc1OC`, for which the Potency is 0.132 µM (active).

Take `C=C1C(=O)[C@@]23C(CC[C@@H]1[C@H]2O)[C@@]12CO[C@]3(O)[C@@H](O)[C@@H]1C(C)(C)CC[C@@H]2O` (stereo not given in full): the Potency is 4.18 µM (active).

In the case of `Nc1ncnc2c1ncn2[C@@H]1O[C@@H](CO)[C@H](O)[C@H]1O`, the Potency result was “inactive”.

Consider `Cn1cc(C=C2C(=O)Nc3cccnc32)c2ccccc21`, for which the Potency entry is “inactive”.

For the compound `CO[C@H]1C[C@@H]2CC[C@@H](C)[C@@](O)(O2)C(=O)C(=O)N2CCCC[C@@H]2C(=O)O[C@H]([C@H](C)C[C@@H]2CC[C@H](OCCO)[C@H](OC)C2)CC(=O)[C@H](C)C=C(C)[C@@H](O)[C@@H](OC)C(=O)[C@H](C)C[C@H](C)C=CC=CC=C1C`, the Potency entry is “inactive”.

On to `CC(=O)Nc1ccc([C@H](C)C(=O)Nc2ncc(C(C)C)s2)cc1`, for which the Potency was 2.35 µM (active).

Consider `NC[C@@H]1O[C@@H](O[C@H]2[C@@H](O)[C@H](O[C@@H]3[C@@H](O)[C@@H](N)C[C@H](N)[C@H]3O[C@H]3O[C@H](CN)[C@@H](O)[C@@H](O)[C@H]3N)O[C@H]2CO)[C@H](N)[C@@H](O)[C@@H]1O`, for which the Potency entry was “inactive”.

For the compound `COC1CCC(N(C(=O)C2CCC(C)CC2)c2cc(C3=CCCCC3)sc2C(=O)O)CC1` (stereo not given), the Potency result is “inactive”.

As for `NS(=O)(=O)c1ccc(NC2=CC(=O)c3ccccc3C2=O)cc1`, the Potency was 2.35 µM (active).

Consider `Cn1c(N2CCCCS2(=O)=O)nc(C(=O)NCc2ccc(F)cc2)c(O)c1=O`, for which the Potency entry was “inactive”.

Take `O=C(OCC#CCSc1nnc(-c2cccc3ccccc23)o1)c1cc2ccccc2s1`: the Potency result was “inactive”.
